High-throughput results: PubChem, several laboratories
S1P4 agonist = agonists of human S1P4 receptor | O95977 | S1P4-expressing cell line, agonist reporter assay | activation, % at 4.98 µM | actives 0.35% (n = 220,000) | AID 1509; in the data active = activation above about 11%;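 note: 0% = DMSO vehicle and 100% = reference agonist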
Target sequence (O95977 whole entry, looked up): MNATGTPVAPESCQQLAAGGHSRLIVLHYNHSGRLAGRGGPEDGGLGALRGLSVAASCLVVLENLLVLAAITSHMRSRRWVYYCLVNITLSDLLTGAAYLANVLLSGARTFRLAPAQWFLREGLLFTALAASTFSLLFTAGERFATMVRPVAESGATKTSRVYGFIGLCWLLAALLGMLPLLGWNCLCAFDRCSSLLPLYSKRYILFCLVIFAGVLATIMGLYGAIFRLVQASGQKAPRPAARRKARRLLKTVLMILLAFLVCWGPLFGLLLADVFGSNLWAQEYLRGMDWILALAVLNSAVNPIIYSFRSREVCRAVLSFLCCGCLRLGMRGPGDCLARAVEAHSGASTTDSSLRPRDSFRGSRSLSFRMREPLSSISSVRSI
S1P4 antagonist = blocks the human S1P4 receptor. inhibition, % at 4.98 µM. AID 1510. O95977. actives 0.26% (n = 220,000). S1P4-expressing cells, antagonist mode, reporter read-out; in the data active = inhibition above about 29%;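 note: 0% = wells stimulated with agonist and 100% = vehicle wells without agonist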
HSF1 inhib = HSF1 inhibition; actives 0.77% (n = 300,000); NIH3T3-HGL HSE-luciferase, MG132-induced, luminescence 8 h; hits give low values; activity change, negative = inhibition, % at 7.5 µM (by protocol);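 active = more than half of replicate wells show activity change below -50%, luminescence cut by over half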;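 note: luciferase reports HSF-1 transcriptional activity via heat shock element; 0% = median of DMSO wells and -100% = zero luminescence signal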
Hsp70 activator = Hsp70 transcriptional activation, primary screen; AID 1203; HeLa Hsp70 promoter luciferase reporter, luminescence; scaled: vehicle 0, proteasome-inhibitor control 100%; activation, % at 10 µM; actives 0.04% (n = 200,000);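 active = activation above the mean across all tested compounds plus 3 SD, cutoff set per campaign, cut at about 5.5% in these data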;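 note: 100% = MG132 at 30 µM as the positive control and 0% = DMSO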
HSF1 activator = increases HSF-1 driven luciferase reporter signal; NIH3T3-HGL HSF-1 luciferase reporter, MG132, 8 h; 100% = twice DMSO control signal; activation, % at 9 µM; actives 1.7% (n = 300,000); AID 504408;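 active = mean replicate activation of at least 50% with a set share of replicates each reaching 50%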;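 note: 0% = median of the neutral control wells and 100% = twice that signal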
S1P3 antagonist = S1P3 (human) receptor antagonism; actives 0.27% (n = 170,000); AID 485; inhibition, % at 4.98 µM; CHO S1P3 NFAT-BLA reporter, FRET fluorescence, antagonist mode;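 active = inhibition above the plate cutoff, the mean inhibition of test wells on that plate plus 3 SD, cut at about 28% in these data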;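 note: cells challenged with S1P at its EC80 of 0.8 µM; blue over green emission ratio from cleaved BLA substrate after 4 h stimulation; 0% = S1P-stimulated wells and 100% = unstimulated DMSO-only wells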
Numbers without * were called inactive; x = no result shown. The list is not random: actives were taken first. Their share in the collection is about 2.9%.

SMILES	S1P4 agonist	S1P4 antagonist	HSF1 inhib	Hsp70 activator	HSF1 activator	S1P3 antagonist
CCOC(=O)c1sc2c(c1C)C(c1cccs1)C1=C(CCCC1=O)N2 (stereo not given)	2	-12	28	0	79*	21
CCC1SC(CC)C(=O)N(CC(=O)Nc2ccc3c(c2)OCO3)C1=O (stereo not given)	5	-14	11	0	53*	-8
COc1ccc(CCN(C(=O)c2ccccc2)C2=CC3CCC(C2)N3C)cc1OC (stereo not given)	-1	-11	-2	0	5	85*
Cn1c(CCN2CCN(c3ccc(F)cc3)CC2)nc2cc(NC(=O)c3ccco3)ccc21	0	-3	4	0	8	-21
Cc1ccnc(N2CCCC(C(=O)Nc3ccc(C)c(C)c3)C2)n1 (stereo not given)	x	x	25	x	60*	x
Clc1ccccc1-c1nnc2sc(-c3ccc4c(c3)OCO4)nn12	1	3	1	0	-2	-3
Cc1cc(/C=C2\SC(=S)N(Cc3ccco3)C2=O)c(C)n1-c1ccccc1	1	-1	-66*	0	-72	12
C=C(C)CN(CC)c1nc(N)c2c(N)nc3c(c2c1C#N)CC(=O)N3C12CC3CC(CC(C3)C1)C2	1	3	18	0	55*	x
Cc1[nH]c2ccc(C(=O)OC(C)C(=O)NC3(C#N)CCCCC3)cc2c1C (stereo not given)	x	x	0	x	4	x
CCOC(=O)c1sc(-c2ccccc2)nc1C	1	-6	6	0	10	-17
O=C(NC(=S)Nc1nc(-c2ccccc2)cs1)c1ccco1	0	-2	12	0	24	-17
COc1cc(Cl)c(CC(=O)c2c[nH]c3ccccc23)cc1OC	0	-7	13	x	62*	7
O=C(O)COc1ccccc1/C=N/NC(=O)c1cc(-c2ccc(Cl)cc2)nc2ccccc12	-1	-1	4	x	21	-9
Cc1cc(C)cc(NC(=O)C(=O)NCC2CCCN2S(=O)(=O)c2cccs2)c1 (stereo not given)	x	x	-1	x	13	x
C=CCn1c(C)cc(C(=O)COc2ccc(C)nc2[N+](=O)[O-])c1C	-2	-9	-54*	0	-60	2
COc1ccc([N+](=O)[O-])cc1NC(=O)Cc1ccccc1Cl	4	-14	-1	0	0	-6
CCOCCCNC(=O)C1(O)c2ccccc2NC(=O)N1c1ccc(Cl)cc1 (stereo not given)	x	x	3	x	11	x
CCOC(=O)C1(Cc2ccccc2)CCN(Cc2cccc(OC)c2O)CC1	2	-12	-4	0	-1	3
N/C(=N\OC(=O)c1ccc(Cl)cc1Cl)c1ccccn1	-2	21	-65*	-1	-74	-2
c1ccc(-c2nc3nc4ccccc4nc3n2CC2CCCO2)cc1 (stereo not given)	0	-1	8	x	13	1
Cc1ccc2nc(-c3ccccc3NC(=O)CCC(=O)O)c(=O)[nH]c2c1	x	x	-74*	x	-80	x
CCOC(=O)CSc1nc2cccnc2n1C	2	-7	-2	0	3	-11
Cc1ccsc1C(=O)N1CCCC(CO)(Cc2ccccc2)C1 (stereo not given)	x	x	-4	x	7	x
COc1ccc2c(CC(=O)Nc3ccc(OC)c(NS(=O)(=O)c4ccc(F)cc4)c3)coc2c1	0	-18	6	0	10	81*
CC1=C(OC(=O)C(C)(C)C)C(C)(C)C(c2ccccc2)OC1=O (stereo not given)	-1	-15	-4	0	10	-7
SMILES	S1P4 agonist	S1P4 antagonist	HSF1 inhib	Hsp70 activator	HSF1 activator	S1P3 antagonist
NS(=O)(=O)c1ccc(N/N=C/c2ccccc2C(=O)O)c([N+](=O)[O-])c1	1	-7	23	0	61*	-1
CCCn1cnc2cc(NCc3ccc(Br)cc3)ccc21	x	x	24	x	38	x
CC(C)(C)c1cc(NCc2ccccn2)n2ncc(-c3ccccc3)c2n1	0	9	x	x	x	-12
CS(=O)(=O)N(CC(=O)NC1CCCC1)C1CCCCC1	2	-2	x	0	x	-8
COc1ccc(CNC(=O)CCCn2nc(C)c3c(C)n(-c4ccccc4)nc3c2=O)cc1	x	x	-5	x	22	x
CCN(CC)S(=O)(=O)c1ccc(C)c(NC(=S)N2CCN(Cc3ccc4c(c3)OCO4)CC2)c1	1	-2	4	0	-1	-3
COc1cccc(C2Nc3ccccc3C(=O)N2c2ccc(F)cc2)c1O (stereo not given)	x	x	32	x	67*	x
COc1cc(NC(=O)c2cc3ccccc3cc2OC)ccc1NC(=O)c1cccs1	x	x	-58*	x	-58	x
CC(C)(C)NC(=O)c1c(F)c(F)c(F)c(F)c1F	-1	-5	-72*	0	-79	-1
COc1ccc(C(=O)/C=C/c2ccc(OCc3ccccc3)cc2)cc1CSCC(=O)O	x	x	16	x	55*	x
COC(=O)c1c(-c2ccccc2)csc1NC(=O)c1ccco1	-1	5	35	1	74*	-15
COc1cccc(NC(=O)CSc2nnc3ccc(-c4ccncc4)nn23)c1	x	x	16	x	58*	x
c1ccc(-c2nn[nH]n2)nc1	-1	4	-59*	x	-68	2
CCn1nc(C)cc1-c1nnc(Sc2ncc([N+](=O)[O-])s2)n1C	x	x	80	x	122*	x
CCOc1cccc(/C=N/NS(=O)(=O)c2ccc(C)c([N+](=O)[O-])c2)c1O	-2	-11	3	0	6	11
CCCCCn1c(C(C)NC(=O)CCC)nc2ccccc21 (stereo not given)	0	-15	1	0	15	2
Cc1ccc2nc(SCC(=O)c3cc(C)n(C)c3C)[nH]c2c1	-4	-3	5	0	20	x
CC1CCN(c2ccc(NC(=O)c3ccc(Br)o3)cc2)CC1	x	x	25	x	53*	x
CC(C)Cc1ccc(CN2CCCC(NC(=O)CCN3CCCO3)C2)cc1 (stereo not given)	x	x	-5	x	-4	x
CCCc1cc(C(=O)Nc2cc(C)ccc2O)no1	x	x	97	x	120*	x
N#Cc1c(N2CCCC(O)C2)nc(N)c2c(N)nc3c(c12)CC(=O)N3C12CC3CC(CC(C3)C1)C2 (stereo not given)	0	9	-8	0	11	x
O=C(O)COc1ccc(/C=N/NC(=O)/C(=C/C=C/c2ccccc2)NC(=O)c2ccccc2)cc1	x	x	6	x	19	x
Cc1ccc(CNC(=O)CN(C2CCCCC2)S(C)(=O)=O)cc1	3	-4	-3	0	4	x
Cc1cccc(Oc2nc3ccccn3c(=O)c2/C=C(\C#N)C(=O)NC2CCS(=O)(=O)C2)c1 (stereo not given)	7	-16	14	0	34	2
Cc1ccc(-c2cc(C(=O)N/N=C/C(Br)=C/c3ccccc3)n[nH]2)o1	0	23	91	0	121*	-11
Cc1nc2nc(-c3cccs3)[nH]c2cc1Br	x	x	29	x	63*	x
NNC(=O)COc1cccc(C(F)(F)F)c1	0	-10	4	0	-8	-16
O=[N+]([O-])c1ccc(N=Cc2sc3ccccc3c2O)cc1	1	-20	-84*	0	-87	-9
